# Results: PubChem BioAssay (NCATS)
# Results filed as inconclusive are left out. Values without a mark were called inactive. Calls of active or inactive are those of the source. The call rests on the fitted dose curve; in most records, active means well fitted cell-killing curve with a large enough effect; inconclusive means small, poorly fitted or top-dose-only effect, or effect the other way; inactive means no such curve, though single readings can be large or run the other way.
# Assay: Viability qHTS for spleen associated tyrosine kinase inhibitor (SYKi) drug resistant MV4-11 cells (AID 1963824); further: nearly all actives have a fitted effect of over 35% in size
# Details: SYKi-resistant MV4-11 viability, CellTiter-Glo, 72 h; series mostly up to 45 µM; viability, % of control: at the top concentration
# In short: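 CellTiter-Glo luminescence, read 10 min after reagent addition, reports viability after a 72 hr compound exposure. Cells are an MV4-11 line made resistant to SYK inhibition, seeded at 500 per well onto compound-containing plates.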
# Potency means the concentration at half of the fitted maximal effect.
SMILES,Potency,"viability, % of control"
CC1=CCC2C(C)(CO)CCCC2(CO)C1CO (stereo not given),16.4 µM (active),
CC1(C)[C@@H](O[C@H]2O[C@H](C(=O)O)[C@@H](O)[C@H](O)[C@H]2O[C@@H]2O[C@H](C(=O)O)[C@@H](O)[C@H](O)[C@H]2O)CC[C@]2(C)[C@H]3C(=O)C=C4[C@@H]5C[C@@](C)(C(=O)O)CC[C@]5(C)CC[C@@]4(C)[C@]3(C)CC[C@@H]12,,91.6% [at 17.3 µM]
COc1cc(/C=C/C(=O)O[C@H]2[C@H](OC(=O)/C=C/c3cc(OC)c(O)c(OC)c3)O[C@H](CO[C@@H]3O[C@H](CO)[C@@H](O)[C@H](O)[C@H]3O)[C@@H](O)[C@@H]2O)ccc1O,,121% [at 17.3 µM]
C/C(=C\CCC(C)C1=CCC2(C)OC3=C(CC12)C(=O)C(O)CC3)CO (stereo not given),,91.4%
CO[C@H]1/C=C/O[C@@]2(C)Oc3c(C)c(O)c4c(O)c(c(/C=N\N5CCN(C6CCCC6)CC5)c(O)c4c3C2=O)NC(=O)/C(C)=C\C=C\[C@H](C)[C@H](O)[C@@H](C)[C@@H](O)[C@@H](C)[C@H](OC(C)=O)[C@@H]1C,11.8 µM (active),
CC(C)(O)C1CC=C(C(=O)OC[C@H]2O[C@@H](Oc3cc(C(=O)O)cc(O)c3O)[C@H](O)[C@@H](O)[C@@H]2O)CC1 (stereo not given in full),,84.7% [at 17.3 µM]
NCC(=O)O,,73% [at 17.3 µM]
[N-]=[N+]=N[C@]1(CO)O[C@@H](n2ccc(=O)[nH]c2=O)[C@@H](O)[C@@H]1O,,95.7%
CC(C)C(=O)O[C@@H]1[C@@H](O)[C@@H](O[C@H]2O[C@H](CO)[C@@H](O)[C@H](O)[C@H]2O)O[C@H](CO)[C@H]1O,,119% [at 17.3 µM]
CC(C)(O)c1ccc2c(c1)C(=O)CC1[C@](C)(CO)CCC[C@]21C (stereo not given in full),,71.4%
NC(=O)[C@H](O[C@@H]1O[C@H](CO)[C@@H](O)[C@H](O)[C@H]1O)c1ccccc1,,95.3%
Nc1nc(Cl)nc2c1ncn2C1OC(CO)C(O)C1F (stereo not given),0.13 µM (active),
CCOC(=O)Nc1cc(-c2ccc(C)c(NS(C)(=O)=O)c2)nn2c(C)nnc12,0.651 µM (active),
CC(=O)c1ccc2c(c1)N(CCCN1CCC(CCO)CC1)c1ccccc1S2,18.8 µM (active),
CC(C)=CCC[C@](C)(O[C@@H]1O[C@H](CO)[C@@H](O)[C@H](O)[C@H]1O)[C@H]1CC[C@]2(C)[C@@H]1[C@H](O)CC1[C@@]3(C)CC[C@H](O)C(C)(C)C3[C@@H](O[C@@H]3O[C@H](CO)[C@@H](O)[C@H](O)[C@H]3O[C@@H]3O[C@@H](C)[C@H](O)[C@@H](O)[C@H]3O)C[C@]12C (stereo not given in full),,105% [at 9.25 µM]
C[S+](CC[C@H](N)C(=O)[O-])C[C@H]1O[C@@H](n2cnc3c(N)ncnc32)[C@H](O)[C@@H]1O (stereo not given in full),,86.8%
COc1ccc(OC(=O)N(CC(=O)O)Cc2ccc(OCCc3nc(-c4ccccc4)oc3C)cc2)cc1,,58.9%
Cc1ccc(C(=O)/C=C/c2ccccc2)s1,7.31 µM (active),
C[N+]1(C)[C@@H]2CC[C@H]1CC(OC(=O)C(O)c1ccccc1)C2 (stereo not given in full),,101%
C=C1[C@H]2CC[C@]3(O)[C@@](CC[C@@H]4[C@](C)(C(=O)O)CCC[C@]43C)(C2)[C@H]1OC(=O)/C(C)=C\C,,73.8% [at 17.3 µM]
CC1=C(C(=O)O)/C(=C\CO[C@@H]2O[C@H](CO)[C@@H](O)[C@H](O)[C@H]2O)C(OC(=O)/C=C\c2ccc(O)cc2)C1 (stereo not given in full),,93.3% [at 17.3 µM]
COC(=O)C1=COC(O[C@@H]2O[C@H](COC(=O)/C=C/c3ccc(O)cc3)[C@@H](O)[C@H](O)[C@H]2O)C2C(CO)=CCC12 (stereo not given in full),,97.5% [at 17.3 µM]
C=C1OC2CC(C(=O)O)C=CC2NC1=O (stereo not given),2.91 µM (active),
CCC[C@@H]1C[C@@H](C(=O)N[C@@H]([C@H]2O[C@H](SC)[C@H](OP(=O)(O)O)[C@@H](O)[C@H]2O)[C@H](C)Cl)N(C)C1,,95.1% [at 17.3 µM]
O=C(OC1C=C(CO)C2C(OC3OC(CO)C(O)C(O)C3O)OC=CC12O)c1ccc(O)cc1 (stereo not given),,91.5% [at 17.3 µM]
O=C(NNc1nc2cc(F)ccc2n2cccc12)c1cnccn1,0.731 µM (active),
CC1=C(C(=O)O)/C(=C\CO[C@@H]2O[C@H](CO)[C@@H](O)[C@H](O)[C@H]2O)C(OC(=O)/C=C/c2ccc(O)cc2)C1 (stereo not given in full),,76.7% [at 17.3 µM]
CCOC(=O)[C@H](CCc1ccccc1)CC1(C(=O)N[C@H]2CCc3ccccc3N(CC(=O)O)C2=O)CCCC1,14.6 µM (active),
COC(=O)CC[C@H](NC(=O)[C@H](CC(C)C)NC(=O)OCc1ccccc1)C(=O)N[C@@H](Cc1cnc[nH]1)C(=O)N[C@@H](CC(=O)OC)C(=O)CF,,91.2% [at 9.25 µM]
CC1(C)S[C@@H]2[C@H](NC(=O)[C@H](N)c3ccc(O)cc3)C(=O)N2[C@H]1C(=O)O,,92.1%
